# “And” between values parts separate entries of the source, which are not always exact repeats. Equal values may be shown once. Inconclusive results are not listed. The source made the active and inactive calls. Rule for the calls: active = hit-call score of the fitted dose curve at least 0.9, where 1 is the maximum; inconclusive = response in the unintended direction; inactive = score below 0.9.
# Target: human Tyrosine Protein Kinase Receptor Tie-2 (Tie2), TEK (gene 7010) (UniProt Q02763)
# Test: NVS_ENZ_hTie2: NovaScreen (NVS) Enzymatic Assay for human Tyrosine Protein Kinase Receptor Tie-2 (Tie2) (AID 2283225)
# Description: NVS_ENZ_hTie2 is a biochemical, single-readout assay that uses extracted gene-proteins in a cell-free assay. Measurements were taken 1 hour after chemical dosing in a 384-well plate.NVS_ENZ_hTie2 is one of one assay component(s) measured or calculated from the NVS_ENZ_hTie2 assay. It is designed to make measurements of enzyme activity, a form of enzyme reporter, as detected with fluorescence intensity signals by Fluorescence and electrophoretic mobility shift technology.Data from the assay component NVS_ENZ_hTie2 was analyzed into 1 assay endpoint. This assay endpoint, NVS_ENZ_hTie2, was analyzed in the positive analysis fitting direction relative to DMSO as the negative control and baseline of activity. Using a type of enzyme reporter, loss-of-signal activity can be used to understand changes in the enzymatic activity as they relate to the gene TEK. Furthermore, this assay endpoint can be referred to as a primary readout, because this assay has produced multiple assay endpoints where this one serves a enzymatic activity function. To generalize the intended target to other relatable targets, this assay endpoint is annotated to the kinase intended target family, where the subfamily is receptor tyrosine kinase.
# Binding assays used specific radioligands (tritiated, iodinated) with non-radioactive competitive displacement ligands in agonist or antagonist protocols (as indicated) and various reference compounds and inhibitors to titrate specific binding to receptors and transporters. Most enzyme assays (CYPs, kinases, phosphatases, proteases, HDACs) used recombinant protein and specific substrates (fluorescence mostly, some colorimetric and radioactive) and inhibitors, followed by a biochemical separation of substrate and product. All assays for the biochemical HTS were initially run in duplicate at a single concentration (10 uM for CYP450 assays and 25 uM for all others). Assay-chemical combinations meeting a pre-defined threshold (e.g., 30% inhibition and other criteria defined below) were then run in singleton concentration-response format with maximum concentration of 20 uM for CYPs and 50 uM for all others. Each assay was run with positive and negative controls, and concurrent controls on every plate. The follow-up (secondary) screen tested active chemical-pairs in concentration series, as well as a few additional assays not tested in the primary screen, some selected negative inactives, and several cases re-run in the concentration series for confirmatory purposes.
# Chain of human Tyrosine Protein Kinase Receptor Tie-2 (Tie2), TEK (gene 7010) (Q02763 whole entry, looked up): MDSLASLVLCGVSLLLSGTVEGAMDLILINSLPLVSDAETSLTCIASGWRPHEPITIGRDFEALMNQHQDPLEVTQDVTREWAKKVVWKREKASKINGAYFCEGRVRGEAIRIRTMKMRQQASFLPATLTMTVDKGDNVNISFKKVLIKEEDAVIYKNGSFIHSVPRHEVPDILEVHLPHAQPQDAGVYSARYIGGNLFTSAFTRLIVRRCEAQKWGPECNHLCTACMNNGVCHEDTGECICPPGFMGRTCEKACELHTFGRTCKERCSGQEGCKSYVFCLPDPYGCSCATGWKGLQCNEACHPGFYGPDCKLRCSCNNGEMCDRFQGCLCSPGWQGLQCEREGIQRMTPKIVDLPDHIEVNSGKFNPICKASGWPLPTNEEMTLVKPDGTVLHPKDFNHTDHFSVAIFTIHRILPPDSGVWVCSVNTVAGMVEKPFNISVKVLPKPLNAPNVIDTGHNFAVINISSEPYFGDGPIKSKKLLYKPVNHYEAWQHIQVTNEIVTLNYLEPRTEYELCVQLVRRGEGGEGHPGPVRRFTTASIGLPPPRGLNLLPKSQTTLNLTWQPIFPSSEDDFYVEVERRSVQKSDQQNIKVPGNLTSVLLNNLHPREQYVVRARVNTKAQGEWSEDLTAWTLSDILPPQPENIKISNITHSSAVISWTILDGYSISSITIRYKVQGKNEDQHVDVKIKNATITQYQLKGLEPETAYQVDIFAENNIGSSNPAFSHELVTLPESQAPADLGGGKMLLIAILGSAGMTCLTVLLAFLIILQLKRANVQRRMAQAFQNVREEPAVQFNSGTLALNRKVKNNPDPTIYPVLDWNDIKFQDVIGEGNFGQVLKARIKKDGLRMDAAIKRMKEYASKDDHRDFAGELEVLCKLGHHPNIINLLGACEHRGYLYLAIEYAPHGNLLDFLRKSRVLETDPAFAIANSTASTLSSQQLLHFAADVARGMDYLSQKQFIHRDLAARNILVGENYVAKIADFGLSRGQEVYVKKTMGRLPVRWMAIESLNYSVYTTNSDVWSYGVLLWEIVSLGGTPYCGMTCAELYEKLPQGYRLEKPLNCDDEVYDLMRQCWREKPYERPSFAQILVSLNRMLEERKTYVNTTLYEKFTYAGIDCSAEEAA
Compound,outcome,AC50
Nc1cccc2c(N)cccc12,inactive,–
N#CSCSc1nc2ccccc2s1,inactive,–
CN(C)c1ccc(N=NS(=O)(=O)O)cc1,inactive,–
O=C(c1ccc(OCCN2CCCCC2)cc1)c1c(-c2ccc(O)cc2)sc2cc(O)ccc12,–,31 µM (active)
[O-]n1ccccc1=S.[O-]n1ccccc1=S.[Zn+2],inactive,–
O=C(O)c1cc(N=Nc2ccc(S(=O)(=O)Nc3ccccn3)cc2)ccc1O,inactive,–
CCCCOC(=O)CCCCC(=O)OCCCC,inactive,–
S=C(S)NCCNC(=S)S.[Mn+2].[S-]C([S-])=NCCN=C([S-])[S-].[Zn+2],–,9.01 µM (active) and 2.11 µM (active) and 12.8 µM (active)
CC(=O)OCCC(C)C,inactive,–
C#C[C@]1(O)CC[C@H]2[C@@H]3CCC4=CC(=O)CC[C@@H]4[C@H]3CC[C@@]21C,inactive,–
CC(CO)OC(C)CO (stereo not given) (tested in a mixture with another compound),inactive,–
NC(=NCCCCCCN=C(N)/N=C(\N)Nc1ccc(Cl)cc1)/N=C(\N)Nc1ccc(Cl)cc1,inactive,–
NCCO,inactive,–
CCCCC(CC)COC(=O)CCCCC(=O)OCc1ccccc1 (stereo not given),inactive,–
CC/C(=C(/CC)c1ccc(O)cc1)c1ccc(O)cc1,inactive,–
COc1ccc(OC(F)(F)F)cc1CN[C@H]1CCCN[C@H]1c1ccccc1,inactive,–
CC[C@H](C)C(=O)O[C@H]1C[C@H](O)C=C2C=C[C@H](C)[C@H](CC[C@@H](O)C[C@@H](O)CC(=O)O)[C@H]21,inactive,–
Cc1ccc(N)cc1O,inactive,–
Cc1nc(-c2ccc3c(c2)CCN(CCC2CCC(NC(=O)/C=C/c4ccc(F)cc4)CC2)CC3)no1 (stereo not given),–,16.2 µM (active)
CCN(CC)C(=O)c1cc(S(=O)(=O)Cc2ccccc2)c(N2CCC(c3ccccc3)CC2)cc1N(CC)CCN(C)C,inactive,–

Compound,outcome,AC50
O=C(O)Cc1cc(I)c(Oc2cc(I)c(O)c(I)c2)c(I)c1,inactive,–
O=c1[nH]cnc2c1ncn2[C@H]1CC[C@@H](CO)O1,inactive,–
O=C(CCl)c1ccccc1,inactive,–
N[C@@H](Cc1cc(I)c(Oc2ccc(O)c(I)c2)c(I)c1)C(=O)O,inactive,–
CCc1c(C(=O)NN2CCCCC2)nn(-c2ccc(Cl)cc2Cl)c1-c1ccc(Br)cc1,inactive,–
CCCCCCCCCCCCCC[P+](CCCC)(CCCC)CCCC,–,15.3 µM (active)
CCCCCCCCCCCCc1ccccc1S(=O)(=O)O,–,9.14 µM (active)
Cc1[nH]nc2c1N=C(c1ccccc1Cl)c1cc([N+](=O)[O-])ccc1N2,inactive,–
Cc1nc(-c2ccccn2)ncc1C(=O)Nn1cc(C)c2cc(F)ccc21,inactive,–
COCC(C)OCC(C)O (stereo not given),inactive,–
CCCC(CCC)C(=O)O,inactive,–
CCOC(=O)C(C)(C)Oc1ccc(Cl)cc1,inactive,–
O=C(O)c1ccc2c(c1)nc(C(=O)NC1CCN(C3CC3)CC1)n2Cc1cc(-c2ccc(Cl)s2)on1,inactive,–
S=C([S-])NCCNC(=S)[S-].[Mn+2],–,12.9 µM (active)
FC(F)(F)C(F)(F)C(F)(F)C(F)(F)C(F)(F)C(F)(F)CCI,inactive,–
C[C@]12C=CC(=O)C=C1CC[C@H]1[C@@H]3C[C@@H](O)[C@](O)(C(=O)CO)[C@@]3(C)C[C@H](O)[C@@]12F,inactive,–
CCCN(CCC)c1c([N+](=O)[O-])cc(C(F)(F)F)c(N)c1[N+](=O)[O-],inactive,–
CC(C)c1cccc(C(C)C)c1N1C(=O)c2ccc(O)cc2C1=O,inactive,–
COc1ccc(/C=C/S(=O)(=O)NC(=O)c2ccc(C)cc2Cl)cc1,inactive,–
CCCCCCCC(=O)O,inactive,–
